Hits are enriched below; roughly 6.6% of the tested compounds scored in any of these assays.
GRIN3A LBD mod: NR3A (human) ligand-binding domain modulation. actives 2.5% (n = 340,000). NR3A LBD differential scanning fluorimetry, Tm shift; 0% = protein alone, 100% = glycine-bound protein. Tm shift relative to glycine control, % at 25 µM;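 active means melting temperature shift of at least 10% of the positive control shift, at one fixed dose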
CSC inhib: blocks cancer stem cells; cancer stem cell-like cells viability, luminescence; actives 1.1% (n = 300,000); inhibition, % at 7.5 µM; in the data active means inhibition above about 75%; tested in HMLE shEcad cells
MPTP block: permeability transition pore inhibition; isolated mouse mitochondria, Ca2+ swelling absorbance, 30 min; inhibition, % at 10 µM; actives 1.4% (n = 360,000);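 active means inhibition of 50% or more, scaled per plate between neutral and stimulator controls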
Beta cell apopt: blocks beta cell apoptosis; INS-1E cytokine-induced death, ATP luminescence, 48 h; percent of positive-control rescue, neutral wells zero; protection from apoptosis, % (concentration not given with the values); actives 0.8% (n = 300,000);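 active means Every replicate reaches about 75%, or at least half do and their mean reaches it too, limit read from the data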;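 further: higher means more ATP so stronger rescue from cytokine killing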
Gli-Sufu block: antagonists of Gli-Sufu signaling | Sufu-KO-LIGHT fibroblasts, Gli luciferase reporter luminescence | inhibition, % at 5 µM | actives 0.74% (n = 340,000) | AID 588413;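 active means inhibition above about 55%, limit read from the data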
Mdm2 MdmX PPI: human Mdm2/MdmX binding inhibition; AID 485346; actives 3% (n = 330,000); SaOS-2 split-luciferase Mdm2/MdmX complementation, luminescence; O15151+Q00987; inhibition, % at 8 µM;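 active means inhibition of at least 50% at 8 µM in the primary screen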
Target sequence (O15151 whole entry, looked up): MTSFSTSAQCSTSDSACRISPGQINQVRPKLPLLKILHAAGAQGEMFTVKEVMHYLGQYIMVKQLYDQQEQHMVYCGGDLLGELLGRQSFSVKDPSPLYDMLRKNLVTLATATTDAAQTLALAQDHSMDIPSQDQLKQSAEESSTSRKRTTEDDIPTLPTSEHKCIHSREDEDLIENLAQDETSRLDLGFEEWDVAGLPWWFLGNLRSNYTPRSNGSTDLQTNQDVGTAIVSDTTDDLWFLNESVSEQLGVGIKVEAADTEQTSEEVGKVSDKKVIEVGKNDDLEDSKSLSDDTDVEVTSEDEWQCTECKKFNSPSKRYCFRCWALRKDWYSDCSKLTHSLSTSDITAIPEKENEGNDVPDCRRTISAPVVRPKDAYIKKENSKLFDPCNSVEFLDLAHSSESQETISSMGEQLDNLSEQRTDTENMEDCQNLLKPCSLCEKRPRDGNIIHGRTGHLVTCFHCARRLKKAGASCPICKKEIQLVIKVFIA
Target sequence (Q00987 whole entry, looked up): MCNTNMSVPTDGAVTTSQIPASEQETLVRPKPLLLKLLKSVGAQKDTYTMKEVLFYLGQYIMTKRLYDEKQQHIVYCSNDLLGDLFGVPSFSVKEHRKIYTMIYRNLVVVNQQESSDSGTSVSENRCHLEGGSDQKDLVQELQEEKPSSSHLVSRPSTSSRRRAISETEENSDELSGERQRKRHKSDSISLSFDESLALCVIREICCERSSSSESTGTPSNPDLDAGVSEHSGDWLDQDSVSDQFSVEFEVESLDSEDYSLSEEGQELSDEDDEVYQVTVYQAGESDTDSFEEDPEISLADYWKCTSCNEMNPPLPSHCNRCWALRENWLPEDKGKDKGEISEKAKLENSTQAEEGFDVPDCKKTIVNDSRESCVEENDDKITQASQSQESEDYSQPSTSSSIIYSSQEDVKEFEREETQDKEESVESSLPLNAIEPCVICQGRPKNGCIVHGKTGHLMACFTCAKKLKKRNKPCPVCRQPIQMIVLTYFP
Mdm2-MdmX conf: confirmation of human Mdm2/MdmX interaction inhibitors; shares compounds with Mdm2 MdmX PPI; Mdm2-MdmX binding, luminescent assay; inhibition, % at 8 µM; actives 55% (n = 10,000); AID 489028; in the data active means inhibition above about 40%
Full FLuc ctr: inhibits full-length luciferase, flagging false Mdm2/MdmX hits. shares compounds with Mdm2 MdmX PPI. SaOS-2 full-length luciferase counterscreen, luminescence. inhibition, % at 8 µM. actives 77% (n = 6,200);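 active means mean inhibition at 8 µM reaching about 37%, which flags the compound as non-specific, limit read from the data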;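 further: p53-null SaOS-2 cells with luciferase driven by a doxycycline-inducible promoter; compound on cells about two nights before reading with doxycycline added after day one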
A number is an active result; - = inactive; . = not tested or not shown.

SMILES	GRIN3A LBD mod	CSC inhib	MPTP block	Beta cell apopt	Gli-Sufu block	Mdm2 MdmX PPI	Mdm2-MdmX conf	Full FLuc ctr
Cc1cc(F)ccc1C(O)c1ncc(-c2cccc(OCc3ccccc3)c2)[nH]1 (stereo not given)	.	.	-	.	.	.	.	.
O=[N+]([O-])c1cc(Cl)c(O)c2ncccc12	-	.	-	.	-	51	54	56
COc1ccc(-c2cc(C(=O)N(C)Cc3nc4ccccc4c(=O)[nH]3)c3ccccc3n2)cc1OC	-	-	-	-	-	52	-	.
CCCCCNC(=O)C1CC(=O)OC12CCCCC2 (stereo not given)	-	-	-	-	-	-	.	.
COc1ccc(-c2cc(C(=O)Nc3c(C)nn(Cc4ccccc4)c3C)no2)cc1	-	-	-	-	-	63	-	.
O=C(NNS(=O)(=O)c1cc(Cl)cc(Cl)c1)c1sccc1-n1cccc1	-	-	-	-	-	-	.	.
CC(C)N(C(=O)[C@H]1C[C@H](CC(=O)NCc2ccco2)C(=O)N2CCc3c([nH]c4ccc(Cl)cc34)[C@]12C)C(C)C	-	.	-	.	-	52.1	-	.
Cc1cc(C)cc(NC(=O)/C(C#N)=C/c2cn(CC(=O)NCc3ccco3)c3ccccc23)c1	-	-	-	101.3	-	94.5	-	.
CC(C)(C)OC(=O)N1CCC(C(=O)Nc2cccc(C(=O)NC3CC3)c2)CC1	-	.	-	.	-	.	.	.
O=C(NCc1ccccn1)C(=O)NN=C1CCCCCCC1	-	-	-	-	-	-	.	.
Cc1nc(Nc2nc(CSc3nc4ccccc4[nH]3)cc(=O)[nH]2)nc2ccccc12	-	195	-	-	-	55	65	61
Cc1cccc(NC(=S)NNc2ncc(C(F)(F)F)cc2Cl)c1	-	-	-	-	-	-	.	.
Cc1snc(S(=O)(=O)/C(C#N)=N\Nc2ccccc2)c1C#N	-	-	-	-	-	-	.	.
Cc1ccc(C(=O)N/N=C/c2ccc(-c3cccc(C(F)(F)F)c3)o2)cn1	-	-	-	-	-	58.2	53.0	49.6
COc1cccc(/C=N/NC(=O)c2cc(-c3ccccn3)nc3ccccc23)c1O	-	-	-	92.9	-	75.5	60.0	40.0
Cc1ncc(CO)c(/C=N/Nc2ccc(C(F)(F)F)cn2)c1O	27	89	-	116	-	75	72	-
COc1ccc(Nc2nnc(SC(C(=O)Nc3cc(C)ccc3C)c3ccccc3)s2)cc1 (stereo not given)	17	-	-	-	-	84	-	.
Nc1ncnc(Nc2ccc(F)cc2)n1	-	-	-	-	-	-	.	.
CNS(=O)(=O)c1cccc(C(=O)OCC(=O)NC2CCCC(C)C2C)c1 (stereo not given)	-	-	-	-	-	-	.	.
CC(On1c(-c2ccccc2)nc2ccc(Cl)cc21)C(=O)O (stereo not given)	-	-	-	-	-	-	.	.
COc1cc(OC)cc(C(=O)Oc2c(CN3CCOCC3)cc(Cl)c3cccnc23)c1	-	-	-	-	-	50	45	-
CN(C)c1ccc(NC(=O)CSc2nc(C3CC3)nc3ccccc23)cc1	-	.	-	-	-	79	44	54
CCOc1ccc(C(=O)NCC(=O)N2CCC3CCCCC3C2)cc1OCC (stereo not given)	-	.	-	-	-	-	.	.
COc1cccc(F)c1C(C[N+](=O)[O-])c1c(N)n(C)c(=O)n(C)c1=O (stereo not given)	-	-	-	97	-	95	45	36
Cc1ccccc1NC(=O)c1ccc(-c2ccc(Cl)cc2Cl)o1	-	-	-	-	-	-	.	.
SMILES	GRIN3A LBD mod	CSC inhib	MPTP block	Beta cell apopt	Gli-Sufu block	Mdm2 MdmX PPI	Mdm2-MdmX conf	Full FLuc ctr
Clc1cc2cccnc2c2ncccc12	-	121	-	87	-	77	81	-
CCOc1ccc(NC(=S)N(CCCN2CCCC2)Cc2cccn2Cc2ccc(Cl)cc2)cc1	-	.	-	-	-	65.2	-	.
S=C(NCCCN1CCN(CCCNC(=S)NC2CCCCC2)CC1)NC1CCCCC1	-	.	-	.	-	.	.	.
Cc1nc(NC(=O)CSc2nnc(C3CC3)n2N)c(Cl)cc1Cl	-	-	-	-	-	-	.	.
CCCCNC(=O)CSc1nc2ccsc2c(=O)n1C1CCN(C(=O)OCC)CC1	-	-	-	-	-	-	.	.
NC(=S)NN=C1CCSCC1	-	.	-	.	-	.	.	.
COc1ccc(CN(C)C(=O)c2cc(-c3ccccc3)nc3ccc(C)cc23)c(OC)c1OC	-	-	-	-	-	65	-	.
COc1ccc(Nc2oc(COc3ccc(C)cc3)nc2C#N)cc1	-	-	-	-	-	59	74	61
O=C(CCN1CCN(C(c2ccccc2)c2ccccc2)CC1)N/N=C/c1ccc(O)cc1O	-	.	-	-	-	60	69	37
CSc1cccc(NC(=S)NN(C)C)c1	-	-	-	-	-	-	.	.
COc1ccccc1-n1cnc2c(c1=O)c1nc3ccccc3nc1n2-c1ccc(C)cc1	-	-	-	-	-	55	73	65
Cn1ncc(N=Cc2c(O)ccc3ccccc23)c1C(=O)Nc1cccc(Cl)c1	-	-	-	-	-	61	-	.
COc1ccc(Nc2cc(C(=O)NCCCN3CCOCC3)c3ccccc3n2)cc1	-	-	-	-	-	-	.	.
COc1cc(/C=N/Nc2nc(-c3ccc(S(=O)(=O)N(C)C)cc3)cs2)ccc1O	-	-	-	-	-	82.4	56.4	81.3
COc1ccccc1N1CCN(C(=O)c2ccc(CSc3ccccc3)cc2)CC1	-	-	-	-	-	-	.	.
O=[N+]([O-])c1c(Nc2ccc(O)cc2)cc(N2CCOCC2)c2nonc12	-	-	-	-	-	51	-	.
COc1ccc2nc(N(CCN(C)C)C(=O)c3ccc(C(=O)c4ccccc4)cc3)sc2c1	-	-	-	-	-	-	.	.
O=S(=O)(NC1CCCCC1N1CCC(O)CC1)c1ccccc1 (stereo not given)	-	-	-	-	-	-	.	.
CCOC(=O)N1CCc2c(sc3c2c(=O)n(-c2ccc(CC)cc2)c(=O)n3CC(=O)NCC2CCCO2)C1 (stereo not given)	-	-	-	-	-	-	.	.
Oc1c(Cl)cc(CN2CCOCC2)c2cccnc12	-	.	-	-	-	78	84	42
COc1ccc(CNC(=O)C[C@H]2C[C@H](C(=O)N3CCOCC3)[C@@]3(CCC4CCCC4)c4[nH]c5cc(-c6ccco6)ccc5c4CCN3C2=O)cc1OC	-	.	-	.	-	53.1	-	.
COc1ccc(/C=N/Nc2cc(C)nc(-n3nc(C)cc3C)n2)cc1	-	-	-	90	-	54	40	52
O=c1ccc(=O)n(CCc2ccccn2)[nH]1	-	.	-	.	-	.	.	.
C[C@H]1CN([C@@H](C)CO)C(=O)c2cc(NC(=O)C3CCCCC3)ccc2O[C@H]1CN(C)Cc1ccc(-c2ccccc2)cc1	-	-	-	-	-	81	-	.
CS(=O)(=O)c1nc(-c2ccc(Br)cc2)cc(-c2ccccc2)c1C#N	-	86	-	-	-	100	76	52

High-throughput results as filed in PubChem BioAssay.
